Results with a measured potency or affinity are listed apart. Calls of active or inactive are those of the source. The rule behind the calls is not given here.

The record followed here is PubChem BioAssay AID651917 (Southern Research Specialized Biocontainment Screening …, 2012).

This test in a line: VEEV TC-83 cytopathic effect inhibitors, confirmation, cell-based, TC-83 strain, set 8 (AID 651917). As to conditions: VEEV TC-83 infected cells; series mostly up to 25 µM.
For the compound `CCN1CCN(Cc2nc3ccc([N+](=O)[O-])cc3c(=O)n2C)CC1`, the compound was classed as inactive.
As for `CN(C)c1cccc(-n2c(CN3CCNCC3)nc3ccc([N+](=O)[O-])cc3c2=O)c1`, the result was inactive.
The value for `O=c1nc(N2CCN(Cc3ccccc3)CC2)sc2ncccc12` was “inactive”.
The value for `O=c1nc(Nc2ccc(CCc3ccccc3)cc2)sc2ncccc12` was “inactive”.
For `O=C1CN(Cc2nc3ccc([N+](=O)[O-])cc3c(=O)n2-c2ccccc2F)CCN1`, the call was inactive.
On to `CN(C)c1ccc(-n2c(CN3CCNCC3)nc3ccc([N+](=O)[O-])cc3c2=O)cc1`, for which the compound was classed as inactive.
Turning to `CCN1CCN(Cc2nc3ncccc3c(=O)n2-c2ccccc2)CC1`, the compound was classed as inactive.
`O=c1nc(Nc2ccccc2OCc2ccccc2)sc2ncccc12`: the compound was called inactive.
For `CCN1CCN(Cc2nc3ccc(-c4nn[nH]n4)cc3c(=O)n2-c2ccccc2)CC1`, the result was inactive.
The value for `Cc1cccc(C)c1Nc1nc(=O)c2cccnc2s1` was “inactive”.
The value for `CCN(CC)c1nc(=O)c2cccnc2s1` was “inactive”; that for `CCN1CCN(CC2Nc3ccc([N+](=O)[O-])cc3C(=O)N2c2ccccc2F)CC1` (stereo not drawn) was “inactive”.
Take `CCN1CCN(Cc2nc3ccc(C(=O)O)cc3c(=O)n2-c2ccccc2)CC1`: the result was inactive.
The value for `O=c1nc(NC2CCNCC2)sc2ncccc12` was “inactive”.
`O=c1nc(Nc2ccc(F)cc2)sc2ncccc12`: the result was inactive.
For `CCN1CCN(Cc2nc3c([N+](=O)[O-])cccc3c(=O)n2-c2ccccc2)CC1`, the outcome was inactive.
Regarding `CCN1CCN(c2nc3ccc([N+](=O)[O-])cc3c(=O)n2-c2ccccc2)CC1`, the result was inactive.
The value for `CCN1CCN(Cc2nc3ccc(S(=O)(=O)O)cc3c(=O)n2-c2ccccc2)CC1` was “inactive”; that for `CCN1CCN(Cc2nc3ccc([N+](=O)[O-])cc3c(=O)n2Cc2ccccc2)CC1` was “inactive”.
Take `COc1ccc(Nc2nc(=O)c3cccnc3s2)cc1`: the compound was called inactive.
Turning to `O=c1nc(Nc2ccc(OCc3ccccc3)cc2)sc2ncc([N+](=O)[O-])cc12`, the compound was called inactive.
Consider `COc1ccccc1-n1c(CN2CCNCC2)nc2ccc([N+](=O)[O-])cc2c1=O`, for which the result was inactive.
The value for `CCN1CCN(Cc2nc3ccc(-c4cccnc4)cc3c(=O)n2-c2ccccc2)CC1` was “inactive”.
